Data: PubChem BioAssay (NCI)
This is part of a sample that, as a whole, favours compounds with a hit. Of some 83,000 tested, about 20% had one in any assay.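 How to read the values: 0–100, growth inhibition (40 = 60% inhibited); 0, no net growth; -100 to 0, cell death (-40 = 40% of starting cells died; -100 = all dead).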 Unmarked numbers belong to inactive results. Activity calls are given as the source filed them. How the source made its calls: active means growth percent below 10; inactive means the rest.

Columns and labels:
Test in all cases: NCI-60 one-dose screen, 48 h (100 = growth as untreated, 0 = no growth, -100 = all killed)
Details in all cases: 10 µM unless noted
NCI-H23 lung = tested on: NCI-H23 lung
NCI-H226 lung = tested on: NCI-H226 lung
NCI-H322M lung = tested on: NCI-H322M lung
HOP-62 NSCLC = tested on: HOP-62 NSCLC
NCI-H460 lung = tested on: NCI-H460 lung
HOP-92 NSCLC = tested on: HOP-92 NSCLC
NCI-H522 lung = tested on: NCI-H522 lung
A549/ATCC NSCLC = tested on: A549/ATCC NSCLC
786-0 renal = tested on: 786-0 renal
COLO 205 colon = tested on: COLO 205 colon
DU-145 prostate = tested on: DU-145 prostate
K-562 leukemia = tested on: K-562 leukemia
MALME-3M melanoma = tested on: MALME-3M melanoma
MDA-MB-231 breast = tested on: MDA-MB-231 breast
RXF 393 renal = tested on: RXF 393 renal
SF-268 CNS = tested on: SF-268 CNS
SF-295 CNS = tested on: SF-295 CNS
SF-539 CNS = tested on: SF-539 CNS
UACC-257 melanoma = tested on: UACC-257 melanoma
M14 melanoma = tested on: M14 melanoma

SMILES | growth (NCI-H23 lung) | growth (NCI-H226 lung) [%] | growth (NCI-H322M lung) [%] | growth (HOP-62 NSCLC) [%] | growth (NCI-H460 lung) | growth (HOP-92 NSCLC) | growth (NCI-H522 lung) | growth (A549/ATCC NSCLC) | growth (786-0 renal) | growth (COLO 205 colon) | growth (DU-145 prostate) | growth (K-562 leukemia) | growth (MALME-3M melanoma) | growth (MDA-MB-231 breast) | growth (RXF 393 renal) | growth (SF-268 CNS) | growth (SF-295 CNS) | growth (SF-539 CNS) | growth (UACC-257 melanoma) | growth (M14 melanoma)
Cc1ccccc1COc1ccc(-c2ccnn2-c2ccc(Cl)cc2)cc1 | 76.6% | 70.3 | 96.9 | 49.3 | 58.3% | 74.2% | 29.1% | 49.6% | 82.8% | 71.2% | 88.1% | 13.7% | 67.2% | 84.2% | 60.3% | 80.5% | 53.1% | 71.8% | 75.7% | 39%
CON1C(=O)CC[C@]2(C)[C@H]3CC[C@@H]4C([C@@]5(C)CCC(=O)O5)CC[C@@]4(C)[C@]3(C)CC[C@H]2C1(C)C (some centres undefined) | 95.6% | 94.9 | 108 | 98.4 | 103% | 95.3% | 85.9% | 102% | 100% | 124% | 107% | 83% | 105% | 96.5% | 98% | 97.4% | 104% | 99.8% | 107% | 97%
O=C1/C(=C/c2ccc(Cl)cc2)SC(=S)N1CCc1ccc(O)cc1 | 89.7% | 96.1 | 99.3 | 99.9 | 99.3% | 73.7% | -30% (active) | 87% | 78.6% | 110% | 50.2% | 96.9% | 81.5% | 84% | 94.1% | 85% | 102% | 80% | 99.5% | 104%
O=C1/C(=C/c2ccc3c(c2)OCO3)SC(=S)N1CCc1ccc(O)cc1 | 94.1% | 102 | 97.3 | 102 | 102% | 72% | 48.2% | 93.5% | 75.2% | 116% | 52.3% | 95.8% | 89.5% | 91.2% | 111% | 95.2% | 99.5% | 91.8% | 99.7% | 94.4%
Cn1cc(C(=O)c2nc(-c3c[nH]c4ccccc34)no2)c2ccccc21 | 65.6% | 57.3 | 68.2 | 78.9 | 35.2% | 63.8% | 56.5% | 73.7% | 98.4% | 56% | 102% | 37.9% | 58.4% | 69.8% | 90.1% | 92.1% | 68.5% | 91.7% | 83.9% | 64.5%
O=C1/C(=C/c2cn(-c3ccccc3)nc2-c2ccccc2)SC(=S)N1CCc1ccccc1 | 102% | 99.4 | 113 | 94 | 102% | 122% | 93.5% | 111% | 106% | 116% | 110% | 108% | 104% | 106% | 111% | 95.5% | 103% | 106% | 113% | 102%
NC(=O)c1cc(Cl)ccc1NC(=O)/C=C/c1ccccc1 | 60.3% | 63.6 | 45.1 | 84.9 | 12.1% | 58.7% | 4.73% (active) | 17.8% | 56.8% | -43.3% (active) | -0.745% (active) | 11.6% | 67% | 39.2% | -11.1% (active) | 46.1% |  | -6.33% (active) | 46.2% | 28.1%
CCOc1ccc(-n2nc(C(=O)Nc3ccccc3)nc2-c2cc(OC)c(OC)c(OC)c2)cc1 | 66.6% | 80 | 67.6 | 55.7 | 27.9% | 46% | 22.8% | 41.4% | 69.4% | 22.1% | 89.6% |  | 54.5% | 43.9% | 69.2% | 76.5% | 34% | 62% | 66.4% | 
NC(=O)c1cc(I)ccc1NC(=O)/C=C/c1ccccc1Cl | 43.4% | 44.1 | 55.5 | 83 | 0.527% (active) | 48.3% | -45.9% (active) | 15.7% | 48.1% | -26.7% (active) | -18.8% (active) | 5.46% (active) | 67.5% | 23.3% | -17.9% (active) | 36.8% |  | -35.7% (active) | 65.7% | 4.96% (active)
NC(=NCCCOc1ccc(Cl)cc1)Nc1ccc(Cl)cc1 | 23.4% | 107 | 31.8 | 33.9 | 48% | 21.6% | 27.8% | 24.1% | 58.4% | -65.6% (active) | 16.9% |  | -20.8% (active) | -6.18% (active) | 79.3% | 36.6% | 17.9% | 31.4% | 6.24% (active) | 
Clc1ccc2nc3nc4ccc[nH]c4cc3c2c1 | 73.7% | 83.8 | 65.1 | 89.7 | 54.4% | 105% | 81.1% | 79.2% | 105% | 98.9% | 100% |  | 87.2% | 99.6% | 116% | 97.9% | 101% | 83.7% | 85.8% | 
CCCCC/C(C=C(C#N)C#N)=C/c1ccccc1 | 68.9% | 116 | 102 | 106 | 37.4% | 112% | -10.1% (active) | 61.6% | 87% | 86.5% | 71.3% | 42.2% | 95.4% | 77.7% |  | 81.7% | 84.4% | 92.3% | 54% | 73%
Cc1cc(N2CCN(c3ccnc4cc(Cl)ccc34)CC2)nc(N2CCOCC2)n1 | 84.4% | 88.6 | 95.3 | 91.9 | 96.7% | 66.2% | 85.3% | 89.4% | 97.8% | 73% | 88.1% | 55.9% |  | 64.1% | 80.6% | 87.4% | 81.1% | 96.6% | 88.6% | 87.2%
COC(=O)c1ccc2oc(NC(=O)c3ccc(Nc4ccc([N+](=O)[O-])cc4C)c([N+](=O)[O-])c3)nc2c1 | 95.9% | 92.1 | 101 | 107 | 101% | 101% | 94.4% | 100% | 99.8% | 107% | 108% | 104% | 100% | 105% | 103% | 97.9% | 98.8% | 96.1% | 103% | 110%
COc1cc2nc(N3CCCC3)nc(Nc3ccccc3)c2cc1OC | 2.6% (active) | 29.2 | 19.3 | 16.3 | -42.1% (active) | -25.9% (active) | -53% (active) | -39.8% (active) | -90.5% (active) | -84.1% (active) | 9.82% (active) | -11.6% (active) | -85.9% (active) | -69.4% (active) | -84.5% (active) | -0.197% (active) | -63.2% (active) | -87.4% (active) | -84.2% (active) | -70.7% (active)
COc1ccc(Nc2c3c4c(cccc4[nH]c2=O)C(=O)c2ccccc2-3)cc1 | 4.11% (active) | 17 | 24.9 | 28 | -44.4% (active) | 15.5% | -20.4% (active) | 20.6% | 12.1% | -64.5% (active) | -20.9% (active) | -19% (active) | 41.1% | -20.5% (active) |  | 21.4% | -52.4% (active) | -31.3% (active) | 64.1% | 11.7%
